According to PubChem BioAssay AID1671189 (National Center for Advancing Translational Sciences (NCATS), 2021):
Values joined by “and” are separate entries in the source; they are usually repeats but may differ in a detail not shown here. Equal entries are not always repeated. Screen size: about 1,100 compounds; about 70 (6%) were called active. Where a call stands in place of a potency, no number is given. Roughly 22% stayed inconclusive and do not appear here. The call rests on the fitted dose curve; in most records, active means well fitted curve in the direction sought with a large enough effect; inconclusive means small, poorly fitted or top-dose-only effect, or another doubt; inactive means no such curve, though single readings can be large or run the other way. Many of the other results were omitted from the sample, so actives are more common in it than they were.

molecular target: Polyunsaturated fatty acid lipoxygenase ALOX12 (Homo sapiens) (UniProt P18054); experiment: Confirmatory qHTS assay for inhibitors of human arachidonate 12S-lipoxygenase (ALOX12): Round 2; details: purified human 12-LOX, xylenol orange absorbance; series mostly up to 125 µM
From the text: Assay Provider: Theodore R. Holman Ph.D. University of California, Santa Cruz, California Human lipoxygenase 12hLO is a member of the closely related lipoxygenase family of enzymes which catalyze the site-specific oxidation of arachidonic acid to various hormone precursor molecules and as such is a candidate for drug development in a variety of disease areas, such as cancer and inflammation. Inhibition of 12hLO activity was screened by utilizing arachidonic acid as a substrate. The extent of hydroperoxide product formation was measured by a secondary chromogenic reaction in which xylenol orange (XO, Sigma-Aldrich, cat. number 39,818-7) reacts with the ferric ions produced from the reaction between the hydroperoxide and ferrous ions. The Fe (III)-XO complex is characterized with red-shifted absorbance at 560 nm. A purified preparation of human 12hLO was supplied by Dr. Holman laboratory, University of California, Santa Cruz.
PROTOCOL TABLE SEQUENCE No. (e.g., 1, 2, 3, etc.); […] (e.g., Cells, Incubation, Reagent, etc.); VALUE; DESCRIPTION 1; Enzyme; 3 uL; 150 nM 12hLO enzyme solution dispensed in 1536-well Greiner black, clear bottom plates. 2; Compound; 23 nL; compounds and controls were added. 3; Incubate; 15 min; room temperature. 4; Substrate; 1 uL; 40 uM arachidonic acid (final concentration). 5; Incubate; 30 min; room temperature. 6; Reagent; 4 uL; Fe-XO solution was added to each well. 7; Incubation; 30 min; room temperature 8; Detector; absorbance; Read 1 at 405 nm absorbance using ViewLux (PerkinElmer) CCD imager. 9; Detector; absorbance; Read 2 at 573 nm absorbance using ViewLux (PerkinElmer) CCD imager. NOTES (numbers refer to sequence above) 1; 150 nM 12hLO (final concentration) in buffer solution (25 mM Hepes, 0.01% Triton X-100, pH 7.0) was dispensed in columns 1, 2, 5-48. Column 1 is neutral (100% activity). Buffer only was dispensed in columns 3 and 4 as no enzyme negative controls. The plates were covered with metal lids with gas-exchange holes. 2; Compounds were pin transferred via a Kalypsys Pin Tool (Wako USA) in column 5 - 48. Control compound was transferred in column 2, titration of nordihydroguaiaretic acid (NDGA, Sigma-Aldrich, N5023) with top concentration of 20 mM in DMSO then 1:3 dilution in duplicate. Dilution factor of 23 nL into 4 uL final assay volume. 3; Covered assay plates were incubated for 15 min at room temperature. 4; Substrate was added to start the reaction; 40 uM arachidonic acid (Sigma-Aldrich, St. Louis, MO) was dispensed throughout the plate. 6; Chromogenic detection reagent solution (divalent iron/xylenol orange, Fe-XO) was added to each well: 200 uM xylenol orange, 300 uM ferrous ammonium sulfate prepared freshly in 50 mM sulfuric acid. 8, 9; Two absorbance readouts were obtained at 405 nm and at 573 nm using a ViewLux high-throughput CCD plate imager (PerkinElmer). The 573 to 405 (Read 2 / Read 1) absorbance ratio was used to compute reaction progress.
Potency means the concentration at half of the fitted maximal effect.

Polyunsaturated fatty acid lipoxygenase ALOX12 (Homo sapiens), sequence (P18054 whole entry, looked up): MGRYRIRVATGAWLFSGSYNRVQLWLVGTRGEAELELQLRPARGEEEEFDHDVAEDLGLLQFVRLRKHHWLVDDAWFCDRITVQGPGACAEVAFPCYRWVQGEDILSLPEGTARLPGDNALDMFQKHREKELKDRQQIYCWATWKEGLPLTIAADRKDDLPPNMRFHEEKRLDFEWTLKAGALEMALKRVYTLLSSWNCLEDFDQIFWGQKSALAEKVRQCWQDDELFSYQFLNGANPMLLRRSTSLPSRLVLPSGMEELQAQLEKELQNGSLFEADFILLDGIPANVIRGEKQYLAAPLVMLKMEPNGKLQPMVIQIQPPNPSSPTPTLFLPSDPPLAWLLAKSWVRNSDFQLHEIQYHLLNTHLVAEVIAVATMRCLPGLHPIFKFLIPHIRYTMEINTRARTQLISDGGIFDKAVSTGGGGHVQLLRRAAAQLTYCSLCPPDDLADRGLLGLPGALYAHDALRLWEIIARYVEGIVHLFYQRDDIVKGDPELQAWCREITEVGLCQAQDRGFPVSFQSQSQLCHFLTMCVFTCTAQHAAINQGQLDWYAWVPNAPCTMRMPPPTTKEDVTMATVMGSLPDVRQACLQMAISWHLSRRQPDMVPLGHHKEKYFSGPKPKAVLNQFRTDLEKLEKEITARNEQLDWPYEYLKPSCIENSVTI

Structure (SMILES)	Potency
O=C(Nc1ccccc1)O[C@@H]1CO[C@H]2[C@@H]1OC[C@@H]2n1nnnc1SCc1ccco1	inactive
Cc1cc(C)c(CN2CCC3(Cc4ccccc4CNC3=O)C2)c(C)c1 (stereo not drawn)	0.879 µM (active)
O=C(NCc1ccncc1)c1cc(C2CC2)nc2c1c(C1CCCN1)nn2-c1ccccc1 (stereo not drawn)	inactive
Cc1ccc(CN2CCc3oc(C)c(C(=O)N4CCSCC4)c3C2)cc1	inactive
C=CCNC(=O)[C@@H]1Cc2cn(CC#CC)c3cccc(c23)[C@H](CC(C)C)N1	inactive
NCc1ccc(-c2cccc(Cl)c2)cc1	inactive
O=C(c1cc(C2CC2)nc2onc(C3CCCNC3)c12)N1CCCCC1 (stereo not drawn)	inactive
Cc1cc(C(=O)NCc2ccc(F)cc2)c2c(C3CCNC3)noc2n1 (stereo not drawn)	inactive
COCCNC(=O)c1cc(C)nc2onc(C3CCCNC3)c12 (stereo not drawn)	inactive
CNc1oc(-c2ccc(Cl)c(Cl)c2)nc1C#N	inactive
CCOC(=O)Cn1c(=O)n(-c2ccccc2OC)c2nc(-c3cccc(F)c3)nc(C(N)=O)c21	4.4 µM (active)
CC(=O)NC(c1cccs1)c1cc(Br)c2cccnc2c1O (stereo not drawn)	inactive
C[S+](=O)([O-])N1Cc2ccccc2OC2(CCN(C(=O)c3ccc(N)nc3)CC2)C1	inactive
Cc1ccc(CCN2CCCCC23Cc2ccccc2CN(C(=O)CCCC(=O)O)C3)cc1 (stereo not drawn)	inactive
O=C(OCC#CCSc1nnc(-c2cccc3ccccc23)o1)c1ccsc1	inactive
O=C(CCC[C@H]1NC[C@@H]2CC1CN(Cc1ccccc1)C2)NCc1ccc(F)cc1	inactive
Cc1ccc(CN2CCC3(CC2)Cc2ccccc2CNC3=O)cc1C	inactive
O=c1n(-c2cccc(Cl)c2)nc2n1CCN([S+](=O)([O-])c1ccccc1)C2	inactive
N#Cc1ccc(CN2CCC3(CN[S+](=O)([O-])c4cnccc4O3)C2)cc1 (stereo not drawn)	inactive
CC1CCCN(c2ncnc3c2CN(C2CCCNCC2)C(=O)CN3C)C1 (stereo not drawn)	inactive
O=C(O)c1ccc(-c2cnccn2)cc1	inactive
O=C(N1CCCC1)N1CCn2c(nnc2-c2cncc(Br)c2)C1	inactive
CC(=O)N1CCN(C(=O)CSCC(=O)O)C[C@H]1C(=O)N[C@H]1CCCNC1=O	inactive

Structure (SMILES)	Potency
NCc1cccc(-c2cc(C(F)(F)F)ccc2Cl)c1	inactive
Cn1nc(C2CCNC2)c2c(C(=O)NC3CC3)cc(C3CC3)nc21 (stereo not drawn)	inactive
CN1CC(=O)N(C2CCNCC2)Cc2c(NC3CCCCC3)ncnc21	inactive
c1cc(NCCN2CCCC2)ccn1	inactive
Cc1ccc(-c2cc(-c3ccc(C)o3)nc(N)c2C#N)cc1	3.06 µM (active)
C=CCn1cc(CN(Cc2ccco2)Cc2cccs2)c(C)n1	10 µM (active)
CN1CC(=O)N(C2CCCNC2)Cc2c(NC3CCCCCC3)ncnc21 (stereo not drawn)	inactive
c1ccc(NCCN2CCCC2)cc1	inactive
CC(C)(N)C(=O)N1CCCC(N2CCN(Cc3ccc4c(c3)OCO4)CC2)C1 (stereo not drawn)	inactive
CCC(=O)NC(c1cc(Cl)c2cccnc2c1O)C1CC1 (stereo not drawn)	12.2 µM (active)
CCn1cc(-c2ccc(C)cc2)cc1C(=O)N1CCN(c2ccccn2)CC1	inactive
O=C(c1cc(C2CC2)nc2onc(C3CCCN3)c12)N1CCC(F)CC1 (stereo not drawn)	inactive
O=C(OCC#CCSc1nnc(-c2cccc3ccccc23)o1)c1sccc1Cl	inactive
CN1CC(=O)N(C2CCNC2)Cc2c(NCC3(O)CCCCC3)ncnc21 (stereo not drawn)	inactive
Cc1ccc(C(=O)N2CCn3c(nnc3C3CCNCC3)C2)cc1	inactive
CCC(C)Cn1c(/C=C/c2ccccc2)nc2ccccc21 (stereo not drawn)	inactive
COc1ccc(CNc2ncnc3c2CN(C2CCCNCC2)C(=O)CN3C)cc1 (stereo not drawn)	inactive
N[C@@H]1CC[C@H](C(=O)N2CCC(c3nccn3Cc3ccncc3)CC2)C1	inactive
CCC(=O)NC(c1ccco1)c1cc(Cl)c2cccnc2c1OC (stereo not drawn)	inactive
O=C1NCc2ccccc2CC12CCN(Cc1ccc(Cl)cc1)C2 (stereo not drawn)	27.5 µM (active)
COc1ccc(C(=O)N2CC(Oc3ccc4c(c3)OCO4)C2)cc1	inactive
CN1C(=O)[C@@H]2C[C@@H](CN2C2CCCC2)Oc2ccccc21	inactive
O=C(c1ccc(C(F)(F)F)cc1)N1CCc2nc(C3CC3)nc(-c3ccc(Cl)cc3)c2C1	inactive

Structure (SMILES)	Potency
c1ccc(COCCCc2cnc[nH]2)cc1	inactive
COC(=O)[C@H](c1ccccc1Cl)N1CCc2sccc2C1	inactive
COc1ccccc1CNC(=O)Nc1cccs1	21.7 µM (active)
CNC(C)c1cccc(OC)c1 (stereo not drawn)	inactive
O=C1Nc2ccccc2C12CCN(Cc1ccccc1)C2 (stereo not drawn)	inactive
O=C1N[C@@H]2CCN(S(=O)(=O)c3ccc(Cl)cc3)[C@@H]2C(=O)N1c1ccc(Oc2ccccc2)cc1	7.94 µM (active)
O=C1NCc2ccccc2CC12CCN(Cc1ccc(Cl)o1)C2 (stereo not drawn)	inactive
CN1CCC2(Cc3ccccc3CN(C(=O)Cc3cccc(Cl)c3)C2)C1 (stereo not drawn)	inactive
Clc1ccc(NCCN2CCCC2)cc1	90.2 µM (active)
CCC(=O)NC(c1cccs1)c1cc(Cl)c2cccnc2c1O (stereo not drawn)	1.93 µM (active) and 4.85 µM (active) and 2.43 µM (active)
CCOC(=O)N1CCC(N2CCCC(CCC(=O)Nc3ccc(OC)c(Cl)c3)C2)CC1 (stereo not drawn)	12.6 µM (active)
O=C1CCN(C(=O)[C@@H]2CCCN2Cc2ccc(C(F)(F)F)cc2)CCCCCCN1	inactive
C[C@]1(CO)[C@H]2Cc3sc(NC(=O)c4ccnc(Cl)c4)nc3[C@@H](CC(=O)O)[C@]2(C)CC[C@H]1O	inactive
O=C(c1ccc(Cl)cc1)N1CC2(CCN(Cc3ccc(Cl)cc3)C2)Cc2ccccc21 (stereo not drawn)	1.56 µM (active)
CNCCN1C(=O)CC[C@H]2CN(C(=O)c3ccc(Cl)cn3)CC[C@H]21	inactive
COc1ccc(N2CC3CCC(C2)N3C(C)=O)cc1	inactive
NCc1ccc(-c2cccc(O)c2)cc1	inactive
O=C(c1ccccc1)N1CCn2c(nn(-c3cccc(Cl)c3)c2=O)C1	inactive
O=C(O)CCCC(=O)N1Cc2ccccc2CC2(CCCN2Cc2ccccc2)C1 (stereo not drawn)	inactive
CCCCN1C(=O)[C@@H]2C[C@@H](O)CN2C2(CN(Cc3cnc[nH]3)C2)C1=O	inactive
CCC(=O)NC(c1ccco1)c1cc(Cl)c2cccnc2c1O (stereo not drawn)	2.17 µM (active)
O=c1[nH]c(C2CCCN(Cc3ccc(-c4cc(F)cc(F)c4)cc3)C2)nc2ccc(F)cc12 (stereo not drawn)	inactive
